# A selection: hits, their analogues and other compounds. The true share with any hit is near 7.5%.
# ELG1 genotox: genotoxicity induction in ELG1-luciferase HEK293T cells | HEK293T ELG1-luciferase reporter, luminescence, 16 h | AID 504466 | Potency, µM (top dose mostly 46 µM), usual class: activators | 330,000 compounds, 1.3% hits; further: nearly all actives have a fitted effect of over 60% in size
#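 ELG1-luciferase HEK293T cells, 2,000/well; compound pinned in; 16 hr, 37 °C, 5% CO2; ONE-Glo, 30 min RT; luminescence on CCD imager.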
# FLuc modulator: firefly luciferase modulation, counter-screen for miR-21 project. 360,000 compounds, 6.9% hits. AID 588342. P08659. Potency, µM (top dose mostly 57.5 µM), hits mostly inhibitors. purified FLuc, Km substrates, luminescence inhibition; further: nearly all actives have a fitted effect of over 55% in size
# Target sequence (P08659 whole entry, looked up): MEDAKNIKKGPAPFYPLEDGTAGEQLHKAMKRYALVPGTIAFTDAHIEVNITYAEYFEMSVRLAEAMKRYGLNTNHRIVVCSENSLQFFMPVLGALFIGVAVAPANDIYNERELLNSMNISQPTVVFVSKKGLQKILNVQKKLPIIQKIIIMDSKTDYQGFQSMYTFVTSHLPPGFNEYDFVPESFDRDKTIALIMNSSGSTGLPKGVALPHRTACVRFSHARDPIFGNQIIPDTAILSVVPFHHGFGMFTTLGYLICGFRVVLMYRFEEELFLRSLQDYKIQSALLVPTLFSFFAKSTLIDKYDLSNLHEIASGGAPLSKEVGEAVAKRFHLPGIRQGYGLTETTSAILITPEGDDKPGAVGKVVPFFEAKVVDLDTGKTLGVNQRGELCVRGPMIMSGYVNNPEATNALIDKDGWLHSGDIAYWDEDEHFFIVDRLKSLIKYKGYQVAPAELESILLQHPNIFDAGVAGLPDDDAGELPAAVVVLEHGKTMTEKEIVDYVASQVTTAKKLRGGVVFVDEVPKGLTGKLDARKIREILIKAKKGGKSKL
#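 Purified P. pyralis luciferase (10nM final) with 10uM D-luciferin and 10uM ATP (Km levels) in 50mM Tris acetate pH 7.5, 10mM Mg acetate, 0.01% Tween-20, 0.05% BSA; qHTS 6-point titration, ~60 µM downward; luminescence read.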
# SMN2 splice enh: SMN2 splice variant enhancement; Potency, µM (top dose mostly 46.1 µM), hits mostly activators; HEK293 SMN2-luciferase splicing reporter, luminescence, 30-36 h; 210,000 compounds, 2.8% hits; further: nearly all actives have a fitted effect of over 55% in size
#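 HEK293 cells carry an SMN2 […]–luciferase reporter in which exon 7 inclusion puts luciferase in frame. Cells were plated 10-12 h before compound addition, then incubated 30-36 h at 37C. ONE-Glo luminescence was read; sodium butyrate at 4.5 mM final served as control.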
# Rab9 prom act: activates the Rab9 promoter | 320,000 compounds, 2.8% hits | Huh7 Rab9 promoter-luciferase reporter, luminescence, 24 h | Potency, µM (titrated, usually from 9.22 µM), most hits filed as activators | AID 485297; further: nearly all actives have a fitted effect of over 60% in size
#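 Luminescence from Amplite-detected luciferase (10 minutes, ambient) reports Rab9 promoter activation. Before that, stable Rab9-luciferase Huh7 cells (1500/well, reduced-serum OP-MEM I plus 10% FBS) were exposed to compound for 24 hours at 37C.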
# NPC1 prom act: activates the NPC1 promoter; Huh7 NPC1 promoter luciferase reporter, 24 h; Potency, µM (series often up to 9.22 µM), hits mostly activators; 320,000 compounds, 2.4% hits; AID 485313; further: nearly all actives have a fitted effect of over 60% in size
#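 Stable NPC1-promoter luciferase Huh7 line; cpd (DMSO) 24 h, 37 °C, 5% CO2; Amplite luciferase reagent 10 min RT; luminescence readout. qHTS format.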
# KinaseGlo FLuc: Kinase-Glo luciferase inhibition (counter-screen). Q27757. Kinase-Glo luciferase, ATP luminescence, 8 min. Potency, µM (highest dose often 38.3 µM), most hits filed as inhibitors. 200,000 compounds, 0.28% hits; further: nearly all actives have a fitted effect of over 60% in size
#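 Substrate mix (final 50 mM imidazole pH 7.2, 50 mM KCl, 7 mM MgCl2, 10 uM ATP, 0.01% Tween 20, 0.05% BSA) plus pin-tool compound, then Kinase-Glo detection mix; 8 min ambient, luminescence read.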
# Hits are given with their value; - = inactive; ? = inconclusive; . = no result shown; [ ] = dose if it differs, or a comment. The call rests on the fitted dose curve; in most records, active means well fitted curve in the direction sought with a large enough effect; inconclusive means small, poorly fitted or top-dose-only effect, or another doubt; inactive means no such curve, though single readings can be large; an effect the other way counts as inactive or inconclusive.
SMILES,ELG1 genotox,FLuc modulator,SMN2 splice enh,Rab9 prom act,NPC1 prom act,KinaseGlo FLuc
CCOc1ccc(N(CC(=O)NCCSCc2ccccc2Cl)S(C)(=O)=O)cc1,-,-,.,-,-,.
Cc1nnc(SCc2ccc(C(=O)Nc3cc(Cl)ccc3C)cc2)s1,-,15µM,-,-,-,-
COc1ccc(CC(=O)N/N=C/c2ccc(Cl)s2)cc1OC,-,-,.,-[1.84 µM],-,.
CC1=NOC(=O)/C1=C\c1ccc(-c2ccc(Cl)c(C(=O)O)c2)o1,-,19µM,-,-,-,-
Cc1cccc(Nc2cc(=O)n(C)c(=O)[nH]2)c1,-,-,.,-,-,.
COC(=O)c1cn(CC(=O)Nc2ccccc2C)c2ccccc12,-,-,.,-,-,.
CCC(CC)C(=O)Nc1ccc(Nc2ccccc2)cc1,-,?,-,-,-,-
CC(=O)Nc1cccc(NC(=O)c2ccc(COc3ccccc3)cc2)c1,14.6µM,2.13µM,.,2.82µM,2.82µM,.
O=C(O)c1ccc(N2CCCCC2)cc1O,-,15.1µM,.,-,-,.
Cc1csc(NC(=O)c2sccc2C)n1,?,10.7µM,.,0.891µM,1.78µM,.
Cc1ccc(NC(=O)CN2C(=O)CSc3ccc(S(=O)(=O)N4CCCC4)cc32)cc1F,.,-,.,.,.,.
C=CCSc1cc(C)nc2c(-c3ccccc3)c(C)nn12,-,12µM,.,-,-,.
CCOC(=O)C1CCCN(C(=O)c2cc(Nc3ccc(OC)cc3)nc3ccccc23)C1 (stereo not drawn),.,15.1µM,-,.,.,-
O=C(Nc1ccccc1)c1ccc2ccccc2n1,?,4.8µM,?,?,-,-
Clc1ccc(/C=N/Nc2ncnc3nc[nH]c23)cc1,16µM,17µM,.,?,?,.
COC(=O)c1nc(N)sc1-c1ccc(Cl)c(Cl)c1,?,-,.,-,-,.
Cc1ccc(C(=O)Nc2ccc3c(c2)ncn3C)cc1,?,-[2.3 µM],2.5µM,4µM,3.2µM,-
COC(=O)c1ccc2nc(NC(=O)C(C)(C)C)sc2c1,?,0.43µM,-,0.28µM,?,-
CCOc1ccc(/C=C/c2nc(C#N)c(NCCCOC)o2)cc1,-,?,.,-,-,.
COc1ccc(Nc2nc3ccccc3n3c(N)nnc23)cc1,.,9.5µM,-,.,.,.
CCn1cc(C(=O)NNC(=O)c2ccc(Cl)cc2)c(=O)c2ccc(C)nc21,-,-,-,-,-,-
Clc1ccc(OCc2nc(-c3ccncc3)no2)c(Cl)c1,7.3µM,2.1µM,16µM,0.63µM,0.89µM,-
COc1ccc(NC(=O)c2ccccc2NC(=O)CSc2ccc(C)cc2)cc1,?,-,-,?,-,-
O=S(=O)(Nc1cccc(-c2ccc(N3CCCC3)nn2)c1)c1ccc(F)cc1F,.,15µM,.,.,.,.
COc1ccc(NC(=O)c2cc3ccccc3o2)cc1OC,?,15µM,.,?,-,.
SMILES,ELG1 genotox,FLuc modulator,SMN2 splice enh,Rab9 prom act,NPC1 prom act,KinaseGlo FLuc
O=C(NC1CCCCC1)c1n[nH]c2c1CC(c1ccccc1)CC2 (stereo not drawn),?,3µM,.,1.8µM,2.2µM,.
COc1ccc(CC(=O)OCC(=O)NC2CCCC(C)C2C)cc1 (stereo not drawn),-,.,.,.,.,.
COCCN(Cc1cc2cc(C)ccc2[nH]c1=O)S(=O)(=O)c1ccc(Cl)cc1,-,-,.,-,-,.
Cc1cc(SCC(=O)c2ccccc2)nc(C)n1,?,12µM,-,2.5µM,3.5µM,-
COc1ccc(C(=O)/C=C/Nc2cc(C)ccn2)cc1,?,0.48µM,.,0.32µM,0.4µM,.
Cc1cc2n(n1)CCC(=O)N2Cc1ccc(C(=O)Nc2cc(Cl)ccc2C)cc1,.,-,.,.,.,.
Cc1nc(C)c(-c2csc(Nc3ccc(O)c(C(=O)O)c3)n2)s1,-,9.5µM,.,-,-,.
COC(=O)[C@@H]1CC[C@H](C)[C@@H](c2ccc(C)cc2)N1C(=O)c1ccc(/C=N/O[C@@H](C)c2cn([C@H](CO)Cc3ccccc3)nn2)cc1,-,-,-,-,-,-
O=C(Nc1nnc(SCc2ccccc2)s1)c1cc2c(s1)CCCC2,?,?,-,-,-,-
N=c1oc2ccccc2cc1C(=O)Nc1cccc(F)c1,?,0.3µM,.,?,3.2µM,.
O=C(NCCO)c1ccc(Cl)c(Cl)c1,-,-,-,-,-,-
Cc1ccc(C)c(C(=O)Nc2nc3ccccc3[nH]2)c1,-,-,.,-,-,.
